# ChEMBL document CHEMBL1961873, “Compounds: GSK PKIS; Assays: Nanosyn kinase panel” (2012)
# Assays:
# [1] = target: Ribosomal protein S6 kinase alpha-6 (Homo sapiens) (UniProt Q9UK32); settings: at 1 µM;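 also: each value is a mean inhibition of RSK4 from a GSK PKIS panel screen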
# [2] = target: T1, Serine/threonine-protein kinase Sgk1 (Homo sapiens) (UniProt O00141); settings: at 0.1 µM
# T1 sequence (whole entry): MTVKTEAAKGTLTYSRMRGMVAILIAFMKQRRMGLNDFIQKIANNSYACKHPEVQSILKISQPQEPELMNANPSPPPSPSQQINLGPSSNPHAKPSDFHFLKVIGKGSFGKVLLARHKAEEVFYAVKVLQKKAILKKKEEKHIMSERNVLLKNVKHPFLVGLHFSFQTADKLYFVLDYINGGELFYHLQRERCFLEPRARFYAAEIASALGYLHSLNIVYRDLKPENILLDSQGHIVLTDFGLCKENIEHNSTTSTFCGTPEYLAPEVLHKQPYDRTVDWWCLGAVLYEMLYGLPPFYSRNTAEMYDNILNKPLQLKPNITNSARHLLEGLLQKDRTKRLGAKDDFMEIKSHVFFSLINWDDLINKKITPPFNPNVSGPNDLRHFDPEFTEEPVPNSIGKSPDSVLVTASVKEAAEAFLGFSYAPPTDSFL
# [3] = target: T1, Serine/threonine-protein kinase Sgk1 (Homo sapiens); settings: at 1 µM
# [4] = target: T2, Serine/threonine-protein kinase Sgk2 (Homo sapiens) (UniProt Q9HBY8); settings: at 0.1 µM
# T2 sequence (whole entry): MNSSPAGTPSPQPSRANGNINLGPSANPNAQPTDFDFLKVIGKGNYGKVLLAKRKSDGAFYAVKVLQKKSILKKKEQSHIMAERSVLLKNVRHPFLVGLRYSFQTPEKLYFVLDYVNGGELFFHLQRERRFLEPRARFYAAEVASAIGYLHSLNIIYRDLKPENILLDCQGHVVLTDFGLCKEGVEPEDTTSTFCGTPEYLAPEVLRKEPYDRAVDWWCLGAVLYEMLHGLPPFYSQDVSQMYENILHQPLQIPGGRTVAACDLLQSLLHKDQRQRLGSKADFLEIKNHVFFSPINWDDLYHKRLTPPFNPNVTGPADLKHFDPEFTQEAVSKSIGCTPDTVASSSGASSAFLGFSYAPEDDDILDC
# [5] = target: T2, Serine/threonine-protein kinase Sgk2 (Homo sapiens); settings: at 1 µM
# [6] = target: T3, Serine/threonine-protein kinase Sgk3 (Homo sapiens) (UniProt Q96BR1); settings: at 0.1 µM
# T3 sequence (whole entry): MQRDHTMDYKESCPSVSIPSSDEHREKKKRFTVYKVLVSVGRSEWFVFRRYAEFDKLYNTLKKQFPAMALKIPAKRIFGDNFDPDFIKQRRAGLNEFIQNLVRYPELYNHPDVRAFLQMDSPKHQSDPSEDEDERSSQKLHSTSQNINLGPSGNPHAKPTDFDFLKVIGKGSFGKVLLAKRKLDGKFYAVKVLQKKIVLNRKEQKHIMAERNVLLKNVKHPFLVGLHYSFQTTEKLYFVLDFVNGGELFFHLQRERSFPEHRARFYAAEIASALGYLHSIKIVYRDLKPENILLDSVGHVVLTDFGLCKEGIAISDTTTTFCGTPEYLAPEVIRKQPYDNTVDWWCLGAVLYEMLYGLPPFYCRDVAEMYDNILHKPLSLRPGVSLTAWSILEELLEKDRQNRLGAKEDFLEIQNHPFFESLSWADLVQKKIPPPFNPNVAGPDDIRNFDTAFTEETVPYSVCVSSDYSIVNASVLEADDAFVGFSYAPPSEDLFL
# [7] = target: T3, Serine/threonine-protein kinase Sgk3 (Homo sapiens); settings: at 1 µM
# [8] = target: 5'-AMP-activated protein kinase catalytic subunit alpha-1 (Homo sapiens) (UniProt Q13131); settings: at 0.1 µM
# Sequence of 5'-AMP-activated protein kinase catalytic subunit alpha-1 (Homo sapiens) (Q13131 whole entry, looked up): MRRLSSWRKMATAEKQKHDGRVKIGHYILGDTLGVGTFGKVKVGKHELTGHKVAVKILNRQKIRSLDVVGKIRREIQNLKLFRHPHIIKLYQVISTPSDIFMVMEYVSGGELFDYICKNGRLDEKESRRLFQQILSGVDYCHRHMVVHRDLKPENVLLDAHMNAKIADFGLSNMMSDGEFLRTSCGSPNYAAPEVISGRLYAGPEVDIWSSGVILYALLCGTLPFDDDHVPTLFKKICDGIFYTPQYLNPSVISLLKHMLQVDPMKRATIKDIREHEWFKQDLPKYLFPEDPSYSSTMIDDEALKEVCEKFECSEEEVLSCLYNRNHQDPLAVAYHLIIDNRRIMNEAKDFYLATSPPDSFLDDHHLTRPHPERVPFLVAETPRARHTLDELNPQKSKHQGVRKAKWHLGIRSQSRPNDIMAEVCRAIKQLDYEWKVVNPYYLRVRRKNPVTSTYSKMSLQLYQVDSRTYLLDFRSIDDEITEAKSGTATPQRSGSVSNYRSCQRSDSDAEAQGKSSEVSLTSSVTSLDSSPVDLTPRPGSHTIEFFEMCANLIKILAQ
# [9] = target: 5'-AMP-activated protein kinase catalytic subunit alpha-1 (Homo sapiens) (UniProt Q13131); settings: at 1 µM
# [10] = target: 5'-AMP-activated protein kinase catalytic subunit alpha-2 (Homo sapiens) (UniProt P54646); settings: at 0.1 µM
# Sequence of 5'-AMP-activated protein kinase catalytic subunit alpha-2 (Homo sapiens) (P54646 whole entry, looked up): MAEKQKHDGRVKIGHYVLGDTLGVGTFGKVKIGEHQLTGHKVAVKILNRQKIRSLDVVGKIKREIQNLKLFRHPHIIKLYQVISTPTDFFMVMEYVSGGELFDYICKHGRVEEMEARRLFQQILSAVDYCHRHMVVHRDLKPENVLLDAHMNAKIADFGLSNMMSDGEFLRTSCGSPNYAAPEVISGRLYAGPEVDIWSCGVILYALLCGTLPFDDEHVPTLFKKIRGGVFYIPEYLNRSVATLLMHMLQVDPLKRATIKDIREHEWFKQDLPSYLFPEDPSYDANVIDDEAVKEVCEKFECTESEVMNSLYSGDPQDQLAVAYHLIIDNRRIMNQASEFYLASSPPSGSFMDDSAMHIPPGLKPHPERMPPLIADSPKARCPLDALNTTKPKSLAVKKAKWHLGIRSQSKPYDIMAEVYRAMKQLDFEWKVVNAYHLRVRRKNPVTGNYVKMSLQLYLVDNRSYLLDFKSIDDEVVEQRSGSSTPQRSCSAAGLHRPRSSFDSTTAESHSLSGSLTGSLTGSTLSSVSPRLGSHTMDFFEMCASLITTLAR
# [11] = target: 5'-AMP-activated protein kinase catalytic subunit alpha-2 (Homo sapiens) (UniProt P54646); settings: at 1 µM
# [12] = target: T4, NUAK family SNF1-like kinase 1 (Homo sapiens) (UniProt O60285); settings: at 0.1 µM
# T4 sequence (whole entry): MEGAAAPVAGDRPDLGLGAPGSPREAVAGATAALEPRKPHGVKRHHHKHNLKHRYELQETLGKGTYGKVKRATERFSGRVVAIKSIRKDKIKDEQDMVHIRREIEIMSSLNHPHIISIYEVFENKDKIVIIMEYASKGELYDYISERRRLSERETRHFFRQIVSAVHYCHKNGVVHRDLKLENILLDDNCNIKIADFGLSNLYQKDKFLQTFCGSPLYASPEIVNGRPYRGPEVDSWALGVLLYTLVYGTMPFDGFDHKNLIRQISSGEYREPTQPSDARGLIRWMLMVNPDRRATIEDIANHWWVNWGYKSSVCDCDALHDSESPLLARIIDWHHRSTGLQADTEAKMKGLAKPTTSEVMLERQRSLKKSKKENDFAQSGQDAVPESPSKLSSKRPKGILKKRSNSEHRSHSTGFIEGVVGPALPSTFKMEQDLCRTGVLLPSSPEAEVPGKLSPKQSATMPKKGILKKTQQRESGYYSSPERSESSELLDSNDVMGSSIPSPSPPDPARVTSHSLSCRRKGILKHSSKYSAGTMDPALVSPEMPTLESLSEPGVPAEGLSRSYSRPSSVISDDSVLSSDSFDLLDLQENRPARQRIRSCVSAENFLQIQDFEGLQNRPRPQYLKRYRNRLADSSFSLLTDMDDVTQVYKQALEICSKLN
# [13] = target: T4, NUAK family SNF1-like kinase 1 (Homo sapiens); settings: at 1 µM
# [14] = target: T5, Serine/threonine-protein kinase BRSK1 (Homo sapiens) (UniProt Q8TDC3); settings: at 0.1 µM
# T5 sequence (whole entry): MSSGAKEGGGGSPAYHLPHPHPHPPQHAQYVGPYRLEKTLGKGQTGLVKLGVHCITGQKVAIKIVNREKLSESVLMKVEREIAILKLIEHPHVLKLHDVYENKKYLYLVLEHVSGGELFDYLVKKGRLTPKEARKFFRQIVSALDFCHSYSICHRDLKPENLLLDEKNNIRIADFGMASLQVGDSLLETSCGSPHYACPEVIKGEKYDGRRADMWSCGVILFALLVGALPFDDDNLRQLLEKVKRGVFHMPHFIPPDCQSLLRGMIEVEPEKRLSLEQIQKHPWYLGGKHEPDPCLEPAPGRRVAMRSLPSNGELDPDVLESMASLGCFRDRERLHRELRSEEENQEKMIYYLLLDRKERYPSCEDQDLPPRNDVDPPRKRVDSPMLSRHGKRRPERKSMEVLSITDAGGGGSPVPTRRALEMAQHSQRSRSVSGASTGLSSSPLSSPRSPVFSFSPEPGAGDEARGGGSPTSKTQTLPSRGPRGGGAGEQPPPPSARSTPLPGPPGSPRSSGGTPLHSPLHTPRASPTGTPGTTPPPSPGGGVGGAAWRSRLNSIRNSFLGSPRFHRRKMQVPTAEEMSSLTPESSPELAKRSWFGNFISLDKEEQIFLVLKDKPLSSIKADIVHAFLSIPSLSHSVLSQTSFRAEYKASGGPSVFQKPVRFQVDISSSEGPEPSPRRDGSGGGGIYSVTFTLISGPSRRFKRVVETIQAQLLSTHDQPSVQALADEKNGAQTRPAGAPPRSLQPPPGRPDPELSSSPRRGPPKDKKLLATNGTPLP
# [15] = target: T5, Serine/threonine-protein kinase BRSK1 (Homo sapiens); settings: at 1 µM
# [16] = target: T6, Serine/threonine-protein kinase BRSK2 (Homo sapiens) (UniProt Q8IWQ3); settings: at 0.1 µM
# T6 sequence (whole entry): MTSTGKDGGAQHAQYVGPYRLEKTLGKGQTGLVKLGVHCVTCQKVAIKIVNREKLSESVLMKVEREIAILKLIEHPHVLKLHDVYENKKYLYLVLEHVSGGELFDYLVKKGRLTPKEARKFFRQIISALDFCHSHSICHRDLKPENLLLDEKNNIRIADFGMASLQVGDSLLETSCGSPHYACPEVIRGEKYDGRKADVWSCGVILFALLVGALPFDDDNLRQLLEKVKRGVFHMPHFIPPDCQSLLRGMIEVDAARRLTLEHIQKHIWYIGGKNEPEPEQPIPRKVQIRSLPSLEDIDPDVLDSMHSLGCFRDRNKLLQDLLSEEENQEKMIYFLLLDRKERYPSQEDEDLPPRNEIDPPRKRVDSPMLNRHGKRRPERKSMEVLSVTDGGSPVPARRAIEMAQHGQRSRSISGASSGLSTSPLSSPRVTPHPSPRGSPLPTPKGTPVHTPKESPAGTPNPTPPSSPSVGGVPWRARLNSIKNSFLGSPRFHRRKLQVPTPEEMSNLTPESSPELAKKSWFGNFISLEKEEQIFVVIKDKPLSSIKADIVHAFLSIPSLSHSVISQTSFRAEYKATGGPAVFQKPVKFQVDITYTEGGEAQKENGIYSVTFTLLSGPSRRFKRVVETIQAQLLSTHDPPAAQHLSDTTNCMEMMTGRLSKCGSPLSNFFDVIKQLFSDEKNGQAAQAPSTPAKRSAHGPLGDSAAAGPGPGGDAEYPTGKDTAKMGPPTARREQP
# [17] = target: T6, Serine/threonine-protein kinase BRSK2 (Homo sapiens); settings: at 1 µM
# [18] = target: Calcium/calmodulin-dependent protein kinase type 1D (Homo sapiens) (UniProt Q8IU85); settings: at 0.1 µM
# Sequence of Calcium/calmodulin-dependent protein kinase type 1D (Homo sapiens) (Q8IU85 whole entry, looked up): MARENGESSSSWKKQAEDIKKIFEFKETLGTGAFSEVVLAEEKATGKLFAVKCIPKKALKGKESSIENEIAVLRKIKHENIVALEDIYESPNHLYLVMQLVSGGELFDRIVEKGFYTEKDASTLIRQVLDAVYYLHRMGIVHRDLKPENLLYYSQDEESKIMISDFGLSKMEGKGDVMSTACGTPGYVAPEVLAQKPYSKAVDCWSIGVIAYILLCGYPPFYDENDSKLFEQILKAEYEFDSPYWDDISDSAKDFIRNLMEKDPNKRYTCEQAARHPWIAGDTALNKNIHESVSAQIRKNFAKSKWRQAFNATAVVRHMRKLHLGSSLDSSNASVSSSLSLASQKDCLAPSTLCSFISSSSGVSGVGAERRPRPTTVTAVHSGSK
# [19] = target: Calcium/calmodulin-dependent protein kinase type 1D (Homo sapiens) (UniProt Q8IU85); settings: at 1 µM
# [20] = target: Calcium/calmodulin-dependent protein kinase type II subunit alpha (Homo sapiens) (UniProt Q9UQM7); settings: at 0.1 µM;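 also: reported values are averages (mean inhibition of CAMK2A)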
# Sequence of Calcium/calmodulin-dependent protein kinase type II subunit alpha (Homo sapiens) (Q9UQM7 whole entry): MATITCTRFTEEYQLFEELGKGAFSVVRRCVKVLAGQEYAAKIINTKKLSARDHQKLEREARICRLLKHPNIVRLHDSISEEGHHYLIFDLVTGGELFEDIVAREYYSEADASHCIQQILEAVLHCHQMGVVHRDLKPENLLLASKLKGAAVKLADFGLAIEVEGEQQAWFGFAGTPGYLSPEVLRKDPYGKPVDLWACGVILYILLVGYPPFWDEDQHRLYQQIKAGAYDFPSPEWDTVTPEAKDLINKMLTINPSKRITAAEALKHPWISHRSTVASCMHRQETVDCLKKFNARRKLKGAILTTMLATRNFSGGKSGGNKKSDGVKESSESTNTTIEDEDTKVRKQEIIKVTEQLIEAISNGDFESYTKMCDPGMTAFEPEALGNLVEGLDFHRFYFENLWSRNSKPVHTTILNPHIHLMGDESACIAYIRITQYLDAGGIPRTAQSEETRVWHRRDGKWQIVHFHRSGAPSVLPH
# Sequence of Ribosomal protein S6 kinase alpha-6 (Homo sapiens) (Q9UK32 whole entry): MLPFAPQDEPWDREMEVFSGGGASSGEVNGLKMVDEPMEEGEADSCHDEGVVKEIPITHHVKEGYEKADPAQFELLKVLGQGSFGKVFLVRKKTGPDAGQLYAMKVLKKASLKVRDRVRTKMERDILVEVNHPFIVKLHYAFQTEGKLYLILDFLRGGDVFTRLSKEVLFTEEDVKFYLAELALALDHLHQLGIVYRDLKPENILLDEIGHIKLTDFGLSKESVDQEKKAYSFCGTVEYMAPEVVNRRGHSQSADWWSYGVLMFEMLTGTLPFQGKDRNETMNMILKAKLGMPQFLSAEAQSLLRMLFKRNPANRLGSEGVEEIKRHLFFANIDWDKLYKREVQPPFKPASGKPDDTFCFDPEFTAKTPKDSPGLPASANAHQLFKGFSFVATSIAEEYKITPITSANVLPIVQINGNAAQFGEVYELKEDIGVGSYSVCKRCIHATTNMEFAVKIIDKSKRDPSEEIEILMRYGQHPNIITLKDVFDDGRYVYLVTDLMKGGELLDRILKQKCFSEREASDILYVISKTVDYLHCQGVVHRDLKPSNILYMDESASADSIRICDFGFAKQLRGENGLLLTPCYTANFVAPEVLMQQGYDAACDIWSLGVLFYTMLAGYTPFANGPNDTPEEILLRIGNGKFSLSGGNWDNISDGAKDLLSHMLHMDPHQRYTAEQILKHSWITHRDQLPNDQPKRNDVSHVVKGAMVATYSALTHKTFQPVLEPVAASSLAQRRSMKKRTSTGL
SMILES,inhibition [1] [%],inhibition [2] [%],inhibition [3] [%],inhibition [4] [%],inhibition [5] [%],inhibition [6] [%],inhibition [7] [%],inhibition [8] [%],inhibition [9] [%],inhibition [10] [%],inhibition [11] [%],inhibition [12] [%],inhibition [13] [%],inhibition [14] [%],inhibition [15] [%],inhibition [16] [%],inhibition [17] [%],inhibition [18] [%],inhibition [19] [%],inhibition [20] [%]
Fc1ccc(-c2cc(-c3c[nH]nc3-c3ccccn3)ccn2)cc1,0.89,3.85,5.98,3.86,0.65,5.08,4.1,4.84,4.83,2.6,1.61,-0.78,-3.39,-0.21,0.81,1.49,1.96,-2.23,-1.28,3.34
COC(=O)Nc1nc2ccc(Oc3ccc(NC(=O)Nc4cccc(Cl)c4)cc3)cc2[nH]1,-1.02,0.53,0.15,1.28,-2.41,0.38,0.61,0.94,0.58,1.29,2.32,1.13,-0.04,-0.24,-0.19,1.18,0.86,0.74,0.72,-1.44
COc1ccc(CNC(=O)c2ccc(-c3cc(-c4nnc(C)o4)ccc3C)cc2)cc1,0.1,5.7,6.79,4.8,8.78,7.73,8.7,0.41,5.85,2.84,2.36,2.93,5.45,0.61,8.76,3.42,13,1.11,-0.23,1.23
COc1ccc(-c2nn3ncccc3c2-c2ccnc(Nc3ccc4c(c3)OCCO4)n2)cc1,2.56,1.1,1.98,-0.02,0.9,-1.8,0.46,1.06,1.64,0.54,0.38,-0.71,2.67,-0.94,2.44,0.33,1.64,9.78,0.03,0.38
Fc1cccc(COc2ccc(Nc3ncnc4sc(-c5ccco5)cc34)cc2Cl)c1,1.67,2.84,3.04,1.55,0.68,4.19,4.61,2.46,4.38,4.1,5.24,1.97,6.27,0.38,7.21,4.09,7.5,-0.77,-1.08,1.16
CS(=O)(=O)CCNCc1coc(-c2ccc3ncnc(Nc4ccc(OCc5ccccc5)cc4)c3c2)c1,2.32,2.57,2.35,-0.69,1.93,-0.71,1.87,2.75,2.96,3.81,4.29,2.46,3.61,1.86,-1.55,1.32,3.39,0.92,2.2,2.93
CC(=O)NCc1cccc(C#Cc2cncnc2Nc2ccc(OCc3cccc(F)c3)c(Cl)c2)c1,1.01,0.94,0.99,4.36,-2.04,-1.07,1.92,1.28,3.03,2.22,3.37,3.47,1.8,1.85,3.55,1.29,5.12,0.67,2.08,24.7
